Results: PubChem BioAssay (Tox21)
“And” between values parts separate entries of the source, which are not always exact repeats. Equal entries are not always repeated. The source made the active and inactive calls. Unless noted, calls follow the shape of the dose curve; as a rule, active = well fitted curve in the direction sought with a large enough effect in the repeat runs; inconclusive = weak or mixed curves; inactive = no such curve, though single readings can be large; an effect the other way counts as inactive or inconclusive.

Key:
[1] = qHTS assay for small molecules that induce genotoxicity in human embryonic kidney cells expressing luciferase-tagged ATAD5 - cell viability (AID 651634; calls by dose curve; also: nearly all actives have a fitted effect of over 25% in size; also: potency is read from the fitted curve at half-maximal effect)
Summary of the method: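 HEK293T cells expressing luciferase-tagged ATAD5 were exposed to compound or DMSO for 15.5 hr at 37C, 5% CO2. Viability was then read as live-cell protease activity by CellTiter-Fluor fluorescence after 30 min at 37C.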

[2] = qHTS assay for small molecule disruptors of the mitochondrial membrane potential (AID 720635); also: potency is read from the fitted curve at half-maximal effect
Summary of the method: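 HepG2 cells (2,000/well) attached overnight at 37C, then took compound for 1 hr at 37C, 5% CO2. Mito-MPS dye was added for 30 min; fluorescence was read at 490/535 nm (monomers) and 540/590 nm (aggregates).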

[3] = qHTS assay for identifying genotoxic compounds that show differential cytotoxicity against isogenic chicken DT40 cell lines with known DNA damage response pathways - Rad54/Ku70 mutant cell line (AID 743015); also: potency is read from the fitted curve at half-maximal effect; nearly all actives have a fitted effect of over 60% in size
[4] = qHTS assay to identify small molecule antagonists of the androgen receptor (AR) signaling pathway - cell viability counter screen (AID 743033; also: nearly all actives have a fitted effect of over 45% in size; also: potency is read from the fitted curve at half-maximal effect)
[5] = qHTS assay to identify small molecule antagonists of the thyroid receptor (TR) signaling pathway - cell viability counter screen (AID 743064); also: potency is read from the fitted curve at half-maximal effect; nearly all actives have a fitted effect of over 50% in size
Summary of the method: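 Compounds were tested on GH3.TRE-Luc cells in the presence of T3 at 1 nM final. Following 23.5 h at 37 °C, cell viability was quantified by CellTiter-Fluor.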

[6] = qHTS assay to identify small molecule antagonists of the thyroid receptor (TR) signaling pathway (AID 743065); also: nearly all actives have a fitted effect of over 55% in size; also: potency is read from the fitted curve at half-maximal effect
Summary of the method: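 GH3.TRE-Luc rat pituitary cells carrying two TR response elements driving luciferase were plated for 4 h, given compound plus 1 nM T3 (final), and incubated 23.5 h at 37 C. ONE-Glo luminescence measured reporter inhibition; CellTiter-Fluor fluorescence tracked cytotoxicity.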

[7] = qHTS assay to identify small molecule antagonists of the estrogen receptor alpha (ER-alpha) signaling pathway - cell viability counter screen (AID 743074; calls by dose curve;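 also: HEK293 cells carrying ER-alpha-UAS-bla reporter stimulated with 17beta-estradiol; nearly all actives have a fitted effect of over 45% in size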; also: potency is read from the fitted curve at half-maximal effect)
[8] = target: Estrogen receptor (Homo sapiens) (UniProt P03372); experiment: qHTS assay to identify small molecule agonists of the estrogen receptor alpha (ER-alpha) signaling pathway (AID 743075; calls by dose curve; also: potency is read from the fitted curve at half-maximal effect)
Chain of Estrogen receptor (Homo sapiens) (P03372 whole entry, looked up): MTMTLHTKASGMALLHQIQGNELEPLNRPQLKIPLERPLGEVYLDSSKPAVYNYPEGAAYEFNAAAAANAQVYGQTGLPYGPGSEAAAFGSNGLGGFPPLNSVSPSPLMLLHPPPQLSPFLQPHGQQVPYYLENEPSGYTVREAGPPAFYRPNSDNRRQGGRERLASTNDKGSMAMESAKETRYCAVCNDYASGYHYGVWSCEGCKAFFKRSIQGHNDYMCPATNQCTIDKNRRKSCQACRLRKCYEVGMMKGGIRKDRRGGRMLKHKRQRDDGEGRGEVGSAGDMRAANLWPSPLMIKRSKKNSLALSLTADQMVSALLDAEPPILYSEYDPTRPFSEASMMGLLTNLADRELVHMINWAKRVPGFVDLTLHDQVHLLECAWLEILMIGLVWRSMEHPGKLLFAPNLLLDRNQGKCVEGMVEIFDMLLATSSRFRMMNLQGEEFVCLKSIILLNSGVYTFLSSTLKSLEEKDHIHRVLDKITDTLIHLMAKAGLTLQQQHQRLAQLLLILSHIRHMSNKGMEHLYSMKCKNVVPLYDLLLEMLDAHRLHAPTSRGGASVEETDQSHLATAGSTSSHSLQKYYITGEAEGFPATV

[9] = qHTS assay to identify aromatase inhibitors - cell viability counter screen (AID 743084);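 also: cells stimulated with testosterone during compound exposure; nearly all actives have a fitted effect of over 55% in size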; also: potency is read from the fitted curve at half-maximal effect
[10] = qHTS assay to identify small molecule that activate the aryl hydrocarbon receptor (AhR) signaling pathway - cell viability counter screen (AID 743086); also: nearly all actives have a fitted effect of over 45% in size; also: potency is read from the fitted curve at half-maximal effect
Summary of the method: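 HepG2-AhR-luc (HG2L7.5c1) cells, 4000/well, were preincubated 5 h at 37C, exposed to compound in qHTS format for 24 hr at 37C, then given CellTiter-Fluor for 30 min; viability was read as fluorescence in the reporter wells.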

[11] = qHTS assay for small molecule activators of the heat shock response signaling pathway (AID 743210; active = well fitted activation curve with a large enough effect in the signal ratio in the repeat runs, with a control signal flat, not every such curve was filed as active; inconclusive = weak or mixed curves; the % refers to the signal ratio; also: series mostly up to about 63 µM)
Summary of the method: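 HSE-bla HeLa cells (beta-lactamase reporter under heat shock response elements) were exposed to compounds for 5 h at 37 C, then loaded with LiveBLAzer B/G FRET substrate for 2.5 h at room temperature before fluorescence reading.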

[12] = target: Nuclear receptor ROR-gamma (Homo sapiens) (UniProt P51449); experiment: qHTS assay to identify small molecule antagonists of the retinoid-related orphan receptor gamma (ROR-gamma) signaling pathway (AID 1159521; also: nearly all actives have a fitted effect of over 50% in size; also: potency is read from the fitted curve at half-maximal effect)
Summary of the method: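 CHO cells expressing RORγ under a TET-on promoter, luciferase under RORE control. Dox 1 uM final, 16 h; compounds added 2 h prior. Luminescence decrease measured.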

[13] = target: Androgen receptor (Homo sapiens) (UniProt P10275); experiment: qHTS assay to identify small molecule antagonists of the androgen receptor (AR) signaling pathway using the MDA cell line in the presence of 0.5 nM R1881 (AID 1259243); also: nearly all actives have a fitted effect of over 50% in size; also: potency is read from the fitted curve at half-maximal effect
Chain of Androgen receptor (Homo sapiens) (P10275 whole entry, looked up): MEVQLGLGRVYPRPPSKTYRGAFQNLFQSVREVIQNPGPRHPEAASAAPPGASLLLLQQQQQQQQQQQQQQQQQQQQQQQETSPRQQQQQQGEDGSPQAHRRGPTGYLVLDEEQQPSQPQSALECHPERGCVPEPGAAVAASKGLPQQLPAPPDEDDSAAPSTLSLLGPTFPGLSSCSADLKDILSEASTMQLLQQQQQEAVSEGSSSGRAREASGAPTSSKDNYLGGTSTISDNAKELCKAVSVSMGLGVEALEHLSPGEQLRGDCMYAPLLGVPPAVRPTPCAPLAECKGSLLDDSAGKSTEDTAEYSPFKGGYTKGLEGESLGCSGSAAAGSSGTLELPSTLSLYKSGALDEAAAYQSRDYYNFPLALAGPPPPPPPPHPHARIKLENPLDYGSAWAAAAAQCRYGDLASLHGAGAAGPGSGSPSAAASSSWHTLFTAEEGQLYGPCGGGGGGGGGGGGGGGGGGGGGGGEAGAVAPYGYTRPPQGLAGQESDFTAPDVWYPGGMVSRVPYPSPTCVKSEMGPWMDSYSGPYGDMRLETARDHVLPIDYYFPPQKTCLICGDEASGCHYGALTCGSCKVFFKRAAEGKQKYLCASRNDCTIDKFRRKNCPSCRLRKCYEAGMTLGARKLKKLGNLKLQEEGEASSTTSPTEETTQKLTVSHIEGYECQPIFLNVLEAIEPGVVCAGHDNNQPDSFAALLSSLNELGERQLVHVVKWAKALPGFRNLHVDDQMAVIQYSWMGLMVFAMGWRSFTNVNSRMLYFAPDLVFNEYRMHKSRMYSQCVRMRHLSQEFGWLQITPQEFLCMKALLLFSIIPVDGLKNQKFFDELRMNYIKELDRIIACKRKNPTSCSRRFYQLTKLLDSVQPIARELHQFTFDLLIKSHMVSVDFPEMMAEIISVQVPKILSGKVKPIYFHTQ
Summary of the method: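 MDA-kb2 human breast carcinoma cells carrying an MMTV-luciferase reporter (AR- and GR-responsive) were plated, rested 5 hr at 37C, dosed with compounds, then stimulated with 0.5 nM R1881 (final) for 16 hr; luminescence was read after ONE-Glo.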

[14] = qHTS assay for identifying genotoxic compounds that show differential cytotoxicity against isogenic chicken DT40 cell lines with known DNA damage response pathways - wild type cell line (AID 743012); also: potency is read from the fitted curve at half-maximal effect; nearly all actives have a fitted effect of over 60% in size
Summary of the method: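 Parental DNA repair-proficient DT40 cells, 300 per well, were pre-incubated ~0.5 h at 37 C/5% CO2, pin-dosed with compounds in DMSO, then incubated 40 h. Viability was read as CellTiter-Glo luminescence after 30 min at room temperature.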

[15] = qHTS assay for identifying genotoxic compounds that show differential cytotoxicity against isogenic chicken DT40 cell lines with known DNA damage response pathways - Rev3 mutant cell line (AID 743014); also: potency is read from the fitted curve at half-maximal effect; nearly all actives have a fitted effect of over 55% in size
[16] = qHTS assay to identify small molecule antagonists of the estrogen receptor alpha (ER-alpha) signaling pathway using the BG1 cell line - cell viability counter screen (AID 743081);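 also: compound given together with 17beta-estradiol as the ER stimulus; series mostly up to about 70 µM; nearly all actives have a fitted effect of over 45% in size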
[17] = qHTS assay to identify small molecule antagonists of the farnesoid-X-receptor (FXR) signaling pathway - cell viability counter screen (AID 743221; active = well fitted cell-killing curve with a large enough effect in the repeat runs, not every such curve was filed as active; inconclusive = weak or mixed curves, or effect the other way; inactive = no such curve, though single readings can be large or run the other way; also: nearly all actives have a fitted effect of over 50% in size; also: potency is read from the fitted curve at half-maximal effect)
Summary of the method: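 In GeneBLAzer FXR-UAS-bla HEK 293T cells stimulated with 50 uM chenodeoxycholic acid (final), compounds acted for 16 h at 37 C. Viability was assessed afterwards by CellTiter-Glo luminescence.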

[18] = qHTS assay to identify small molecule agonists of the peroxisome proliferator-activated receptor delta (PPARd) signaling pathway - cell viability counter screen (AID 743211); also: nearly all actives have a fitted effect of over 55% in size; also: potency is read from the fitted curve at half-maximal effect
Summary of the method: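 Luminescent ATP viability assay (CellTiter-Glo, 30 min RT) in UAS-bla HEK293H cells carrying the PPAR delta reporter construct, 3000 cells/well, after a 17 h compound treatment at 37 C.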

[19] = target: Peroxisome proliferator-activated receptor delta (Homo sapiens) (UniProt Q03181); experiment: qHTS assay to identify small molecule antagonists of the peroxisome proliferator-activated receptor delta (PPARd) signaling pathway (AID 743215; active = well fitted inhibition curve with a large enough effect in the signal ratio in the repeat runs, not every such curve was filed as active; inconclusive = weak or mixed curves, or effect the other way; inactive = no such curve, though single readings can be large or run the other way; the % refers to the signal ratio;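 also: cells stimulated with agonist L165041 at 300 nM final during compound exposure; potency is read from the fitted curve at half-maximal effect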)
Chain of Peroxisome proliferator-activated receptor delta (Homo sapiens) (Q03181 whole entry, looked up): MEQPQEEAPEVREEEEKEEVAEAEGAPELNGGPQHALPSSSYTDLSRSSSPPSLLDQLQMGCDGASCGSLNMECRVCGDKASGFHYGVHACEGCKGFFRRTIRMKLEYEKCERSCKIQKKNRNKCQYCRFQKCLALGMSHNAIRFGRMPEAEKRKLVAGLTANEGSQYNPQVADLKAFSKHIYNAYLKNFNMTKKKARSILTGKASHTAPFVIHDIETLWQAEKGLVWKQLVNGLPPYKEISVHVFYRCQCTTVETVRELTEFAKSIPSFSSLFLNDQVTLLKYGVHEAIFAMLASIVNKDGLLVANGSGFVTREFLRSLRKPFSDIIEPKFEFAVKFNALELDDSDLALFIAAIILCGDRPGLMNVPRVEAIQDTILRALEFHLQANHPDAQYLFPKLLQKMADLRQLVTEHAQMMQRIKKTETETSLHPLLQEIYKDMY
Summary of the method: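 PPARd UAS-bla HEK293H cells were pre-incubated 5 h at 37 C, then given test compounds in DMSO plus agonist L165041 (300 nM final). After 17 h at 37 C, beta-lactamase FRET substrate was added; fluorescence read after 2 h at room temperature.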

[20] = target: Estrogen receptor beta (Homo sapiens) (UniProt Q92731); experiment: qHTS assay to identify small molecule antagonists of the estrogen receptor beta (ER-beta) signaling pathway (AID 1259378; active = well fitted inhibition curve with a large enough effect in the signal ratio in the repeat runs, not every such curve was filed as active; inconclusive = weak or mixed curves, or effect the other way; inactive = no such curve, though single readings can be large or run the other way; the % refers to the signal ratio; also: potency is read from the fitted curve at half-maximal effect)
Chain of Estrogen receptor beta (Homo sapiens) (Q92731 whole entry, looked up): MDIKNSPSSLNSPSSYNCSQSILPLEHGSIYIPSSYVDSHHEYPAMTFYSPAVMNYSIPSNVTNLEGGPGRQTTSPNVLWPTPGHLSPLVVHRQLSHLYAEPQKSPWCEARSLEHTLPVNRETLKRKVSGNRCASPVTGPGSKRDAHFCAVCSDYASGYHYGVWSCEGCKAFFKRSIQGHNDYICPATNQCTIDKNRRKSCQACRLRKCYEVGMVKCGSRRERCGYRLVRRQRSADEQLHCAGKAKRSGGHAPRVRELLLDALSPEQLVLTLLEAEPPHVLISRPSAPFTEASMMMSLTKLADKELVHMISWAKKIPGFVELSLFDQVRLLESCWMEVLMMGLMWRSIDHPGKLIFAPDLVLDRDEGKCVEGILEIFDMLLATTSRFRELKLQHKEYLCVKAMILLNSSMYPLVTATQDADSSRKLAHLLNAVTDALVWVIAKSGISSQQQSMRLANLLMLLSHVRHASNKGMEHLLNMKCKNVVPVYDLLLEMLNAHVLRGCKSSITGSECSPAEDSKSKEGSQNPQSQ
Summary of the method: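 ER-beta-UAS-bla HEK293T (GripTite) cells in 2% charcoal-stripped FBS medium were preincubated 6 hr at 37C, dosed with compound, then stimulated with 1 nM E2 (final) for 16 hr; beta-lactamase reporter read by B/G FRET fluorescence after 2 hr substrate loading.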

Measured: Potency

CO/C=C(/C(=O)OC)c1ccccc1Oc1cc(Oc2ccccc2C#N)ncn1
inactive: [8] | [11]
active: [1] 7.31 µM | [2] 2.31 µM | [3] 0.312 µM | [4] 18.5 µM | [5] 33.6 µM | [6] 0.411 µM | [7] 16.5 µM | [9] 58.1 µM | [10] 37.6 µM | [12] 0.581 µM | [13] 5.81 µM

COc1ccc(C(c2ccc(OC)cc2)C(Cl)(Cl)Cl)cc1
inactive: [1] | [16] | [10] | [17]
active: [2] 13.7 µM | [14] 19.2 µM | [15] 44.4 µM | [3] 39.2 µM | [5] 36.2 µM | [6] 24.2 µM | [8] 19.4 µM [inconclusive] | [12] 48.3 µM

Oc1c(I)cc(I)cc1I
inactive: [13]

O=C(c1ccccc1)C(Cl)Cl
active: [12] 27.3 µM | [13] 4.33 µM

CC(c1ccccc1)(c1ccc(O)cc1)c1ccc(O)cc1
active: [12] 48.6 µM

c1ccc2c(c1)Sc1ccccc1N2CC1CN2CCC1CC2 (stereo not given)
active: [14] 5.96 µM | [15] 11.9 µM | [3] 8.41 µM | [7] 21.3 µM | [18] 10.6 µM | [19] 11.9 µM | [17] 18.8 µM
inactive: [16] | [9]

COc1cc(OC)c(OC)cc1C=O
inactive: [1] | [8] | [16] | [17] | [12] | [20]
active: [15] 34.3 µM | [9] 59.3 µM

OC(Cc1ccccc1Cl)(Cn1[nH]cnc1=S)C1(Cl)CC1 (stereo not given)
active: [13] 54.5 µM

O=C(Nc1ccccc1-c1ccc(Cl)cc1)c1cccnc1Cl
active: [3] 66.7 µM | [6] 57.8 µM
inactive: [1] | [8] | [16] | [9] | [10] | [12]

Nc1ccc([N+](=O)[O-])cc1
active: [1] 54.5 µM | [2] 1.37 µM | [14] 13.7 µM | [3] 14.1 µM | [4] 54.9 µM | [6] 61.1 µM | [10] 40.9 µM | [13] 8.63 µM
inactive: [12]

CN1CSC(=S)N(C)C1
active: [15] 5.42 µM and 5.43 µM | [3] 6.08 µM and 4.84 µM | [5] 30.5 µM | [6] 3.05 µM and 3.85 µM | [9] 10.8 µM and 27.2 µM | [18] 3.87 µM | [17] 12.3 µM | [12] 964 nM and 2.16 µM | [20] 24.2 µM
inactive: [1] | [2] | [7] | [8] | [16]

OCC(c1ccc(Cl)cc1)c1ccc(Cl)cc1
active: [2] 27.3 µM | [14] 13.7 µM | [3] 15.4 µM | [4] 43.6 µM | [5] 61.1 µM | [6] 61.1 µM
inactive: [1] | [7] | [8] | [16] | [10] | [18] | [17]

O=[N+]([O-])c1c(Cl)c(Cl)cc(Cl)c1Cl
inactive: [1] | [4] | [6] | [9] | [11] | [18] | [17]

Cc1nnc2n1-c1sc(CCc3ccc(CC(C)C)cc3)cc1C(c1ccccc1Cl)=NC2C (stereo not given)
active: [2] 21.1 µM | [14] 11.9 µM | [15] 16.8 µM | [3] 13.3 µM | [5] 15 µM | [6] 11.9 µM | [18] 29.8 µM | [12] 29.8 µM
inactive: [4] | [8] | [9] | [10]
